HT1080 IDH1KD tx: HT-1080 IDH1 knockdown cell toxicity (counter line). 360,000 compounds, 2% hits. Potency, µM (doses to about 46.1 µM), most hits filed as cytotoxic. HT-1080 IDH1 knockdown viability, ATP luminescence, 48 h
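HT-1080-IDH1KD cells (IDH1 knocked down), 750/well in RPMI with 5% FBS, treated with compound 48 h at 37 degrees C. Viability by CellTiter-Glo luminescence, normalised to DMSO and no-cell wells; concentration-response curves classed.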
HepG2 tox: kills HepG2 cells in TGF-b inhibitor counter-screen. HepG2 CAGA-GFP viability, ATP luminescence, 18 h. Potency, µM (highest dose often 46.1 µM), actives largely listed as cytotoxic. 410,000 compounds, 0.76% hits. AID 588856
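HepG2 CAGA-GFP cells (1000/well, DMEM with 1% FBS) received compound, then TGF-beta at 500 pg/mL final, and were incubated 18 hours at 37 degrees C. Viability was read by CellTiter-Glo luminescence. Media-only wells were set as complete cell-killing and DMSO as no toxicity.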
HT1080-NT tox: kills 2HG-producing HT-1080-NT fibrosarcoma cells; Potency, µM (series often up to 46.1 µM), actives largely listed as cytotoxic; HT-1080-NT fibrosarcoma viability, CellTiter-Glo ATP luminescence, 48 h; 360,000 compounds, 1.6% hits;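 also: NT is the 2HG producing partner of a matched IDH1 knockdown line; nearly all actives have a fitted effect of over 55% in size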
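Compounds were tested in concentration-response format on HT-1080-NT cells for 48 hours at 37 degrees C. Cell viability came from CellTiter-Glo luminescence; curves were classified by r2, response magnitude and activity.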
TGFb inhibitor: blocks TGF-b signaling; HepG2 CAGA-GFP TGF-b/SMAD3 reporter, GFP fluorescence, 18 h; TGF-beta stimulated, 500 pg/mL final; Potency, µM (titrated, usually from 46.1 µM), most hits filed as inhibitors; 410,000 compounds, 1.2% hits; AID 588855; also: nearly all actives have a fitted effect of over 65% in size
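Per well, imaged GFP fluorescence of HEPG2 CAGA-GFP cells gives the signal; cells get compound, then TGF-beta (500 pg/mL final), 18 h at 37 degrees C; %Activity versus -TGF-beta and +DMSO controls.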
KB-V1 MDR tox: KB-V1 MDR subline cytotoxicity; KB-V1 MDR cells viability, CellTiter-Glo, 72 h; Potency, µM (series often up to 46.1 µM), usual class: cytotoxic; 400,000 compounds, 3.4% hits; AID 1347076; also: nearly all actives have a fitted effect of over 60% in size
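Drug-selected KB-V1 cells, grown in DMEM lacking phenol red with 10% FBS, receive compound titrations; after three days at 37 degrees C, surviving cell ATP is quantified by CellTiter-Glo luminescence and responses normalized and curve-fitted.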
KB-3-1 cytotox: kills parental KB-3-1 adenocarcinoma cells; KB-3-1 viability, CellTiter-Glo ATP luminescence, 72 h; Potency, µM (top dose mostly 46.1 µM), actives largely listed as cytotoxic; 400,000 compounds, 1.4% hits; AID 1347075; also: nearly all actives have a fitted effect of over 60% in size
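Cells are dispensed, compounds pinned in, plates held at 37 °C for 72 h, then CellTiter-Glo is added and luminescence read after 10 minutes. Cell line: parental KB-3-1 in phenol-red-free DMEM, 10% FBS.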
Numbers stand for hits; 0 = inactive; ? = inconclusive; - = no result given; ! = a repeat was not active. Only some compounds are listed: those with a hit (about 6.6% of all), similar ones and a draw of the others. Calls follow the shape of the dose curve; as a rule, active = well fitted curve in the direction sought with a large enough effect; inconclusive = small, poorly fitted or top-dose-only effect, or another doubt; inactive = no such curve, though single readings can be large; an effect the other way counts as inactive or inconclusive.

SMILES	HT1080 IDH1KD tx	HepG2 tox	HT1080-NT tox	TGFb inhibitor	KB-V1 MDR tox	KB-3-1 cytotox
O=C1c2ccccc2-c2c1c1ccccc1c(=O)n2-c1ccccc1	0	0	0	0	0	0
Cc1ccc(-n2ncc(C(=O)NCCc3ccsc3)c2C2CCN(C(=O)OC(C)(C)C)CC2)c(C)c1	-	0	-	?	0	0
O=S(=O)(Nc1ccc(Cc2ccncc2)cc1)c1ccc(Cl)c(Cl)c1	?	0	?	?	5.8µM	?
O=C(Nc1cccc(Cl)c1)Nc1cccc(Cl)c1	0	0	?	0	?	0
Cc1cc(Nc2cccc(Cl)c2C)n2nc(Cc3ccccc3)nc2n1	-	0	-	?	0	0
Cc1ccc(NC(=O)c2cc(S(=O)(=O)NCCC3=CCCCC3)ccc2F)cc1F	?	0	?	?	10.3µM!	10.3µM!
Cn1c(=O)n(C)c2cc([N+](=O)[O-])c(N3CCN(S(=O)(=O)c4ccccc4)CC3)cc21	0	0	0	0	2.9µM	?
COc1cccc(/C=C2/Sc3ccc(C(=O)NCCN4CCCC4)cc3NC2=O)c1	0	14µM	0	?	0	0
Cc1nn(CCCC(=O)Nc2cc(Oc3ccc(F)cc3)cc([N+](=O)[O-])c2)c(C)c1[N+](=O)[O-]	0	0	0	?	5.8µM	0
Cc1ccc(C)c(OCCn2cc(C(=O)c3cccs3)c3ccccc32)c1	-	0	-	0	0	0
COc1ccc(-n2c(NCCN(C)C)nc3sc4c(c3c2=O)CCCCC4)cc1	0	0	0	0	0	0
O=C(Nc1ccc(Cl)cc1)C1Cc2c(-c3ccccc3)ccnc2O1 (stereo not given)	0	0	0	0	0	0
Cc1cccc(CN2C(=O)[C@H]3Cc4c([nH]c5ccccc45)C(C)(C)N3C2=O)c1	-	0	-	11.2µM	?	?
CCOC(=O)N1CCc2c(sc3c2C(=O)NC(c2ccccc2)N3)C1 (stereo not given)	14.6µM	0	?	?	0	?
CCC/C(=C1/c2ccccc2C(=O)N1c1ccccc1)c1ccc2[nH]ccc2c1	?	0	?	11µM	?	0
Cc1cccc(Cn2c(O)c(N=NC(=S)Nc3ccccc3F)c3ccccc32)c1	0	0	0	0	?	?
COc1cc(C)cc(C(=O)C=Cc2ccccc2)c1O	?	0	23.1µM	?	0	0
Cc1ccc2nc(-c3ccsc3)c(Nc3ccc(Cl)cc3)n2c1	-	0	-	0	-	-
C=C(C)CNC(=S)N/N=C/C1=CCC2CC1C2(C)C (stereo not given)	0	0	0	?	?	?
Cc1oc2ccc(NS(=O)(=O)c3ccc(F)cc3)cc2c1C(=O)O	0	0	0	0	0	0
COc1ccc(/C=C/c2c([N+](=O)[O-])c(=O)n(C)c(=O)n2C)cc1O	0	0	0	0	?	?
CCN(CC(=O)Nc1cccc(OC)c1)c1ncnc2sc(C)c(C)c12	0	0	0	?	2.3µM	?
CN(c1ccccc1)C1CCCCC1NS(=O)(=O)c1ccc(Cl)cc1 (stereo not given)	?	0	0	11µM	?	0
Cc1ccc(NC(=O)C2CCN(S(=O)(=O)c3ccc4c(c3)CCCN4C(=O)C3CCC3)CC2)cc1	-	0	-	?	0	0
Cc1nn(CCCC(=O)NCc2ccc(Cl)cc2)c(C)c1[N+](=O)[O-]	0	0	0	0	23.1µM	0
SMILES	HT1080 IDH1KD tx	HepG2 tox	HT1080-NT tox	TGFb inhibitor	KB-V1 MDR tox	KB-3-1 cytotox
Cc1cccc(NC(=O)CSc2nc(C)c(Cc3ccccc3)c(=O)[nH]2)c1	0	0	0	?	?	?
CCOc1nc(-c2ccccc2)ccc1-c1noc(COC)n1	0	0	0	0	23.1µM	0
CC[N+](CC)(CC)CC(=O)Nc1ccc(SC(F)F)cc1	?	0	0	0	0	0
Cc1ccccc1NC1=C/C(=N\S(=O)(=O)c2cccs2)c2ccccc2C1=O	7.3µM	3.2µM	5.8µM	?	7.3µM	?
Cc1ccccc1C(=O)NCCSc1ccccc1	0	0	0	?	0	0
CCCCc1c(-c2ccccc2OC)ncn1Cc1ccc(Cl)cc1	18.4µM	-	?	-	20.6µM	?
Cc1nc(-c2ccc(S(=O)(=O)N3CCN(c4cc(Cl)ccc4C)CC3)cc2)co1	-	0	-	?	0	0
Cc1ccc(OCC(=O)Nn2c(C)nc3ccccc3c2=O)c(C(C)C)c1	0	0	0	0	18.4µM	0
O=C(CN1CCN(S(=O)(=O)c2ccc(Cl)cc2)CC1)NC(=O)NC1CCCCC1	0	0	0	0	2.3µM	?
COc1cc(/C=C2/C=Cc3ccccc32)ccc1N(C)C	-	0	-	0	0	?
OCc1cc(Br)ccc1OCc1nc2ccccc2s1	0	0	0	0	5.17µM	0
Cc1cc(OCCOCCNC(C)C)cc(C)c1Cl	?	0	?	0	?	?
CCCN1CCN(CCCNC(=O)c2ccc3c(c2)sc2nc(-c4ccc(OC)cc4)cn23)CC1	-	0	-	0	-	-
CN(c1cccc(Cl)c1)S(=O)(=O)c1cccc(C(=O)NC2=NCCS2)c1	?	0	?	0	21µM	23µM
COc1cccc(Cn2cnc(-c3ccccc3OC)c2C2CC2)c1	?	-	?	-	18.4µM	?
Cc1ccc(-n2cnc3cc(NCc4cccs4)ccc32)cc1	0	0	0	?	?	0
C#CCN(C)Cc1ccccc1	0	0	0	0	0	0
O=C1CCc2cc(Cl)c(S(=O)(=O)Nc3ccc(Cl)c(Cl)c3)cc2N1	-	-	-	-	0	0
Cc1ccccc1Cn1cc(S(=O)(=O)c2ccc(F)cc2)c(=O)c2cc3c(cc21)OCO3	-	0	-	0	0	0
